High-throughput results deposited in PubChem by National Center for Advancing Translational Sciences (NCATS).
HEK293 cAMP cs: raises cAMP in parental HEK293 cells, TSHR agonist counter-screen; parental HEK293 CNG cAMP sensor, membrane potential fluorescence; Potency, µM (highest dose often 57.1 µM), usual class: activators; hit rate 2.5% among 73,000; further: nearly all actives have a fitted effect of over 55% in size
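Parental HEK 293 cells stably expressing a modified CNG channel (no TSHR) report cAMP rise as membrane depolarization. Membrane potential dye with 100 uM RO 20-1724 was loaded for 60 min at room temperature, then compound added for 30 min; fluorescence read at 590 nm.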
Tau filament bind: binds recombinant human tau filaments. P10636. recombinant tau filaments, thioflavin S fluorescence, 15 h; filaments grown with octadecylsulfate alongside compound. Potency, µM (highest dose often 57.1 µM). hit rate 2% among 71,000;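 further: actives lower thioflavin S fluorescence by blocking filaments or displacing dye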
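His-tagged recombinant human tau (exons 2, 3, 10; 1 uM final) fibrillized with 30 uM sodium octadecylsulfate, 15 h at 37 C, in pH 7.4 HEPES buffer with 10 uM thioflavine S and 5 mM DTT. Reduced ThS fluorescence (450/510 nm) marks activity.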
TSHR agonist: TSH receptor (human) agonism; P16473; HEK293-CNG-TSHR cells (CNG channel as cAMP sensor), membrane potential dye, cAMP; Potency, µM (top dose mostly 57.1 µM), most hits filed as activators; hit rate 0.48% among 73,000; AID 926; active means well fitted activation curve with a large enough effect in the main read-out, with a control signal flat, not every such curve was filed as active; inconclusive means small, poorly fitted or top-dose-only effect, or a change in a side signal; inactive means no such curve, though single readings can be large or run the other way; reference of the percent scale not stated here;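 further: the control signal comes from parental cells without the receptor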
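cAMP rise detected as CNG-channel membrane depolarization by fluorescent dye (emission 590 nm), 30 min after compound, following 60 min dye loading containing 100 uM RO 20-1724 at room temperature. Cells: TSHR/CNG HEK 293, with parental CNG HEK 293 as control.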
Bst PK mod: modulators of Bacillus stearothermophilus pyruvate kinase. Potency, µM. AID 361. purified pyruvate kinase, luminescence ATP production; ribose 5-phosphate activator present at AC10. hit rate 1.2% among 51,000; in the data active means potency below about 11 µM; inconclusive means mostly about 12 µM to 25 µM;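 the screen sought inhibitors and activators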
Luciferase inh: firefly luciferase inhibition; P08659; purified firefly luciferase, luminescence, 8 min; Potency, µM (series often up to 57.1 µM), most hits filed as inhibitors; hit rate 2.2% among 72,000; AID 411; further: nearly all actives have a fitted effect of over 40% in size
Target sequence (P08659 whole entry, looked up): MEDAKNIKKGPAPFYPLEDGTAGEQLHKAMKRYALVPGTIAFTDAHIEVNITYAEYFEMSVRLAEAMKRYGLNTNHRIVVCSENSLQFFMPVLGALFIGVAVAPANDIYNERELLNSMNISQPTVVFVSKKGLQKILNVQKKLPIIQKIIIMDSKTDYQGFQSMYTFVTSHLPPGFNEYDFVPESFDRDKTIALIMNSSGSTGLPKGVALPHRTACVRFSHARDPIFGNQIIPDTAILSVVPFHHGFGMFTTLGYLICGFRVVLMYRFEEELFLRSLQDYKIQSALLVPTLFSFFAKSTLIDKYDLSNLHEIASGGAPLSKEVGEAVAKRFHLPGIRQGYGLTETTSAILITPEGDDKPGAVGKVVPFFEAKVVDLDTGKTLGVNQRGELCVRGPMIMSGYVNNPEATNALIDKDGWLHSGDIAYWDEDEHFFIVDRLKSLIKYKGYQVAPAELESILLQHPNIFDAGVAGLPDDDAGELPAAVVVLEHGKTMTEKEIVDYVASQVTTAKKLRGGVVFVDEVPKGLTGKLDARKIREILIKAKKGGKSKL
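Substrate buffer containing 10 uM ATP (pH 7.2 imidazole, Mg2+, KCl, detergent, BSA) is dispensed, compound pinned in, then luciferase/luciferin detector mix added. After 8 min at ambient temperature, light output is measured.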
15-hLO inh: inhibitors of human 15-lipoxygenase (ALOX15) | purified 15hLO-1, xylenol orange hydroperoxide absorbance | Potency, µM (series often up to 57.1 µM), hits mostly inhibitors | hit rate 1.4% among 74,000 | AID 887; further: nearly all actives have a fitted effect of over 55% in size
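Compounds were preincubated 15 min at room temperature with 40 nM purified human enzyme (25 mM Hepes pH 7.5, 0.01% Triton X-100); 50 uM arachidonic acid reacted 6 min. Fe-xylenol orange detection, 30 min, absorbance ratio 573/405 nm.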
Each line names hits and unclear results; the compound was inactive in the other large screens; ! = a repeat was not active. Hits are enriched below; roughly 7.8% of the tested compounds scored in any of these assays. Unless noted, the call rests on the fitted dose curve; in most records, active means well fitted curve in the direction sought with a large enough effect; inconclusive means small, poorly fitted or top-dose-only effect, or another doubt; inactive means no such curve, though single readings can be large; an effect the other way counts as inactive or inconclusive.

COc1ccccc1CN(Cc1cc2cc(C)ccc2[nH]c1=O)Cc1nnnn1Cc1ccco1	HEK293 cAMP cs 20µM, TSHR agonist inconclusive, 15-hLO inh 7.9µM
C[C@@]12C[C@H](O)[C@@H]3[C@H](CCC4=CC(=O)CC[C@]43C)[C@H]1CC[C@@H]2c1csc(-c2ccccc2)n1	none (no result: Bst PK mod)
O=C(Nc1ccc(N2CCOCC2)c(Cl)c1)c1ccco1	Luciferase inh 13µM
CN(C)c1ccc(C(c2nnnn2CCOC(=O)Nc2ccc(Cl)cc2)N2CCOCC2)cc1 (stereo not drawn)	none
CN1CCN(C(=O)CSc2nc(-c3cccs3)ccc2C#N)CC1	none (no result: HEK293 cAMP cs, Tau filament bind, TSHR agonist, 15-hLO inh)
Cc1occc1C(=O)N1CCN(C(c2ccccc2)c2ccccc2)CC1	TSHR agonist 31.6µM
Cn1c(=O)c(-c2cc(F)cc(F)c2)nc2cnc(N3CCNCC3)nc21	Tau filament bind 5.01µM (no result: TSHR agonist, Bst PK mod)
Cc1cc(-n2c(C)cc(C(=O)CSc3nnc4sc5ccccc5n34)c2C)no1	none
O[C@@H]1[C@@H]2c3cc4c(cc3CN3CCC(=C[C@@H]1O)[C@H]23)OCO4	none (no result: Bst PK mod)
N/C(=N\O)c1cn([C@@H]2O[C@@H](CO)[C@H](O)[C@@H]2O)c2ncnc(NO)c12	none (no result: Bst PK mod)
CCC(=O)Nc1cccc(NC(=O)COc2ccc(OC)cc2)c1	Luciferase inh 20µM (no result: Bst PK mod)
CCOC(=O)c1cnc(-n2nc(C)cc2C)nc1Nc1cccc(C(=O)O)c1	TSHR agonist 25µM
CCOC(=O)c1cnc(-n2nc(C)cc2C)nc1Nc1ccc(N(C)C)cc1	Tau filament bind 13µM
Cc1ccc2c(c1C)NC(C(=O)O)C1CC=CC21 (stereo not drawn)	Tau filament bind 3.16µM, 15-hLO inh inconclusive
O=C(COC(=O)CCCc1c[nH]c2ccccc12)Nc1ccc2c(c1)OCO2	15-hLO inh inconclusive
COc1ccc(OC)c(CNC(=O)C2CCN(S(=O)(=O)N3CCCC3)CC2)c1	none
COc1ccc(C(=O)/C=C\N2CCOCC2)cc1	none (no result: Bst PK mod)
Cc1ccc(SCCNS(=O)(=O)c2ccc(F)cc2)cc1	TSHR agonist 1µM (no result: Bst PK mod)
COc1ccc(S(=O)(=O)Nc2ccc(C)cc2)cc1OC	none
Cc1ccc(C)c2[nH]c(=O)c(CCNC(=O)c3ccc(S(=O)(=O)N(C)C)cc3)cc12	none (no result: Bst PK mod)
O=C(Cc1ccccc1F)Nc1nc(-c2cccs2)cs1	Luciferase inh inconclusive (no result: Bst PK mod)
COc1cc2c(cc1NCc1ccccn1)oc1ccccc12	Tau filament bind 32µM, 15-hLO inh inconclusive
Cc1cccc(Nc2n[nH]c(=S)s2)c1C	15-hLO inh 10µM
N#C/C(=C\c1c(N2CCC(C(N)=O)CC2)nc2ccccn2c1=O)S(=O)(=O)c1ccccc1	none (no result: HEK293 cAMP cs, Tau filament bind, TSHR agonist, 15-hLO inh)
O=c1[nH]c(=O)n([C@@H]2O[C@H](CO)[C@@H](O)[C@H]2O)cc1F	none (no result: HEK293 cAMP cs, Tau filament bind, TSHR agonist, Bst PK mod, Luciferase inh)
CCOc1ccc2[nH]c(=O)c(CN(Cc3ccco3)Cc3nnnn3Cc3ccccc3)cc2c1	HEK293 cAMP cs 32µM, TSHR agonist inconclusive
COc1ccc(C(=O)c2coc3ccc(O)c(CN(C)C)c23)cc1	HEK293 cAMP cs 31.6µM, TSHR agonist inconclusive (no result: Bst PK mod)
CC(=O)OCC(=O)[C@]12OC(C)(C)O[C@@H]1C[C@H]1[C@H]3CC=C4C[C@@H](O)CC[C@]4(C)[C@H]3CC[C@]12C	none (no result: Bst PK mod)
Cc1cc(S(=O)(=O)Nc2ccccc2C)ccc1F	HEK293 cAMP cs inconclusive, TSHR agonist inconclusive
O=C(Nc1ccccc1)N1CCC(c2ccccc2)C1 (stereo not drawn)	Luciferase inh 16µM (no result: Bst PK mod)
O=C(O)[C@@H]1CCCN1Cc1ccc2c(c1)OCO2	none (no result: Bst PK mod)
O=C(Nc1ccccn1)c1cccc(S(=O)(=O)N2CCOCC2)c1	none (no result: Bst PK mod)
O=CNC1CCCc2c1[nH]c1ccc(Cl)cc21 (stereo not drawn)	15-hLO inh inconclusive (no result: Bst PK mod)
O=C(COC(=O)c1ccccc1NC(=O)c1ccco1)NCCC1=CCCCC1	HEK293 cAMP cs 25µM, TSHR agonist inconclusive
CN(C)c1ncc2nc(-c3cc(F)cc(F)c3)c(=O)n(Cc3cccs3)c2n1	HEK293 cAMP cs inconclusive, TSHR agonist inconclusive, 15-hLO inh 7.94µM (no result: Bst PK mod)
CC(=O)OC[C@@H]1O[C@@H](O/N=C2/C[C@@H](O)[C@@H](O)[C@@H]3[C@@H]4C(=O)N(c5cccc(Oc6ccccc6)c5)C(=O)[C@H]4CC[C@H]23)[C@H](OC(C)=O)[C@H](OC(C)=O)[C@@H]1OC(C)=O	none (no result: Tau filament bind, Bst PK mod)
O=C(c1cnccn1)N1CCC2(CCCN(c3ccc(-c4ccccc4)cc3)C2)CC1	15-hLO inh inconclusive (no result: Bst PK mod)
O=C1C(SCCO)=C(SCCO)C(=O)c2ccccc21	HEK293 cAMP cs 25µM!, Tau filament bind 5µM!, TSHR agonist inconclusive (no result: Bst PK mod)
Cc1nc(N)sc1-c1csc(N(C)c2ccc(O)cc2)n1	Tau filament bind inconclusive, Luciferase inh 13µM
NCCC(O)C(=O)NC1C[C@@H](N)[C@H](O[C@@H]2OC(CN)C(O)C(O)C2O)C(O)[C@H]1O[C@H]1OC(CO)C(O)C(N)C1O (stereo partly drawn)	none (no result: HEK293 cAMP cs, Tau filament bind, TSHR agonist, Bst PK mod, Luciferase inh)
O=C(COC(=O)C1CCC1)NCc1ccccc1Cl	Luciferase inh 16µM
COc1ccc(-c2csc3nc(C)n(-n4cccc4)c(=O)c23)cc1OC	none (no result: Bst PK mod)
